Laboratory results taken from ChEMBL document CHEMBL1961873, “Compounds: GSK PKIS; Assays: Nanosyn kinase panel” (2012).

Key:
[1] = target: Serine/threonine-protein kinase MARK2 (Homo sapiens) (UniProt Q7KZI7); details: at 1 µM
[2] = target: PAS domain-containing serine/threonine-protein kinase (Homo sapiens) (UniProt Q96RG2); details: at 0.1 µM
[3] = target: PAS domain-containing serine/threonine-protein kinase (Homo sapiens) (UniProt Q96RG2); details: at 1 µM
[4] = target: Phosphorylase b kinase gamma catalytic chain, skeletal muscle/heart isoform (Homo sapiens) (UniProt Q16816); details: at 0.1 µM
Chain of Phosphorylase b kinase gamma catalytic chain, skeletal muscle/heart isoform (Homo sapiens) (Q16816 whole entry, looked up, canonical isoform): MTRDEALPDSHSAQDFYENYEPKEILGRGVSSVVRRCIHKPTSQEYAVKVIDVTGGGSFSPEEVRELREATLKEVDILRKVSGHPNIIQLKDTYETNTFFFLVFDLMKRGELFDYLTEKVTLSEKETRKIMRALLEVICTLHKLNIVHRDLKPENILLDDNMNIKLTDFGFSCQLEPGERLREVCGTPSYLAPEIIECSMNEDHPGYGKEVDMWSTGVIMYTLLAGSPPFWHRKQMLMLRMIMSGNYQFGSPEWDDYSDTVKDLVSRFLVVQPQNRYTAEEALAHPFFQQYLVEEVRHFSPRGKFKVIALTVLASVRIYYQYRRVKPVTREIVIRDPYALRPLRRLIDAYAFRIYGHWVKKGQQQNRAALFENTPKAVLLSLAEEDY

[5] = target: Phosphorylase b kinase gamma catalytic chain, skeletal muscle/heart isoform (Homo sapiens) (UniProt Q16816); details: at 1 µM
[6] = target: T1, Phosphorylase b kinase gamma catalytic chain, liver/testis isoform (Homo sapiens) (UniProt P15735); details: at 0.1 µM
T1 sequence (whole entry): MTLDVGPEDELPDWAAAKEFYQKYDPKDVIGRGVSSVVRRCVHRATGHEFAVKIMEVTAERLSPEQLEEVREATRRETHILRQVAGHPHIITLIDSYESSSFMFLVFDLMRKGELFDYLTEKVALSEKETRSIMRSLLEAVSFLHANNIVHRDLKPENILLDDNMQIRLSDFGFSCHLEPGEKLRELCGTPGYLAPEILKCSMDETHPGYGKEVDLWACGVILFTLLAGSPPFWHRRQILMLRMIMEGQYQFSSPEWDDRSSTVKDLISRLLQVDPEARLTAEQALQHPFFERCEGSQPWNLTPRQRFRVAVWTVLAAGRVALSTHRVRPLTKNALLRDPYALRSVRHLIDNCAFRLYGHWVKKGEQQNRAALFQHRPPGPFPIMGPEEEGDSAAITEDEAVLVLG

[7] = target: T1, Phosphorylase b kinase gamma catalytic chain, liver/testis isoform (Homo sapiens); details: at 1 µM
[8] = target: Serine/threonine-protein kinase pim-1 (Homo sapiens) (UniProt P11309); details: at 0.1 µM
Chain of Serine/threonine-protein kinase pim-1 (Homo sapiens) (P11309 whole entry, looked up): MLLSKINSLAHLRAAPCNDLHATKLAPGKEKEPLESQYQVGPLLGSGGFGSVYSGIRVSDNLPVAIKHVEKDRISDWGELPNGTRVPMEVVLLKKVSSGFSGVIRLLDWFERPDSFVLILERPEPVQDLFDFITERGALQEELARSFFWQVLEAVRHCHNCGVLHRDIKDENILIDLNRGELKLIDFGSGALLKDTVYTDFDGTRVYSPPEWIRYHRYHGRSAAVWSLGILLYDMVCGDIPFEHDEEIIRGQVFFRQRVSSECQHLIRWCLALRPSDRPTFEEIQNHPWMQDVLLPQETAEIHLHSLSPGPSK

[9] = target: Serine/threonine-protein kinase pim-1 (Homo sapiens) (UniProt P11309); details: at 1 µM
[10] = target: Serine/threonine-protein kinase pim-2 (Homo sapiens) (UniProt Q9P1W9); details: at 0.1 µM
Chain of Serine/threonine-protein kinase pim-2 (Homo sapiens) (Q9P1W9 whole entry, looked up): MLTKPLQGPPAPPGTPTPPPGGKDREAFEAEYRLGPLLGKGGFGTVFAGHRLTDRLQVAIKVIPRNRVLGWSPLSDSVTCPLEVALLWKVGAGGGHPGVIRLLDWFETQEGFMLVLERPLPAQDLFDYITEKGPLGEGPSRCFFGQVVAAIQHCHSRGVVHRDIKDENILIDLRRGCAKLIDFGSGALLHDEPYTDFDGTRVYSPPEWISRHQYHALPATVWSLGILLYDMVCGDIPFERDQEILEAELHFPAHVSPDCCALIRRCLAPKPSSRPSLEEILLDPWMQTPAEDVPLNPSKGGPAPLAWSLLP

[11] = target: Serine/threonine-protein kinase pim-2 (Homo sapiens) (UniProt Q9P1W9); details: at 1 µM
[12] = target: Serine/threonine-protein kinase pim-3 (Homo sapiens) (UniProt Q86V86); details: at 0.1 µM
[13] = target: Serine/threonine-protein kinase pim-3 (Homo sapiens) (UniProt Q86V86); details: at 1 µM
[14] = target: T2, MAP kinase-activated protein kinase 5 (Homo sapiens) (UniProt Q8IW41); details: at 0.1 µM
T2 sequence (whole entry): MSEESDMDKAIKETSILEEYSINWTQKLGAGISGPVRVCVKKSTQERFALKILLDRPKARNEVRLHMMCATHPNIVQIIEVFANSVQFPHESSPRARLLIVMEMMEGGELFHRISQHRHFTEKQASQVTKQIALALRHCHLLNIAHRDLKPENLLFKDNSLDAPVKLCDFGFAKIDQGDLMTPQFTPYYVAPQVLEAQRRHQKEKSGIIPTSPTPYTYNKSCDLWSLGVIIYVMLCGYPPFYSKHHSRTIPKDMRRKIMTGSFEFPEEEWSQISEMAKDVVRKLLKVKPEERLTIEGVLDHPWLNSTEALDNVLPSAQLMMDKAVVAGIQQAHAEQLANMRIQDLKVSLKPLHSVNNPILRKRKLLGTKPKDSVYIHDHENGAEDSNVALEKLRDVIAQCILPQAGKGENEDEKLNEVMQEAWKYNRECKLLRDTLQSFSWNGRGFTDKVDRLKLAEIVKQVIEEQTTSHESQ

[15] = target: T2, MAP kinase-activated protein kinase 5 (Homo sapiens); details: at 1 µM
[16] = target: Serine/threonine-protein kinase SIK1 (Homo sapiens) (UniProt P57059); details: at 0.1 µM
Chain of Serine/threonine-protein kinase SIK1 (Homo sapiens) (P57059 whole entry): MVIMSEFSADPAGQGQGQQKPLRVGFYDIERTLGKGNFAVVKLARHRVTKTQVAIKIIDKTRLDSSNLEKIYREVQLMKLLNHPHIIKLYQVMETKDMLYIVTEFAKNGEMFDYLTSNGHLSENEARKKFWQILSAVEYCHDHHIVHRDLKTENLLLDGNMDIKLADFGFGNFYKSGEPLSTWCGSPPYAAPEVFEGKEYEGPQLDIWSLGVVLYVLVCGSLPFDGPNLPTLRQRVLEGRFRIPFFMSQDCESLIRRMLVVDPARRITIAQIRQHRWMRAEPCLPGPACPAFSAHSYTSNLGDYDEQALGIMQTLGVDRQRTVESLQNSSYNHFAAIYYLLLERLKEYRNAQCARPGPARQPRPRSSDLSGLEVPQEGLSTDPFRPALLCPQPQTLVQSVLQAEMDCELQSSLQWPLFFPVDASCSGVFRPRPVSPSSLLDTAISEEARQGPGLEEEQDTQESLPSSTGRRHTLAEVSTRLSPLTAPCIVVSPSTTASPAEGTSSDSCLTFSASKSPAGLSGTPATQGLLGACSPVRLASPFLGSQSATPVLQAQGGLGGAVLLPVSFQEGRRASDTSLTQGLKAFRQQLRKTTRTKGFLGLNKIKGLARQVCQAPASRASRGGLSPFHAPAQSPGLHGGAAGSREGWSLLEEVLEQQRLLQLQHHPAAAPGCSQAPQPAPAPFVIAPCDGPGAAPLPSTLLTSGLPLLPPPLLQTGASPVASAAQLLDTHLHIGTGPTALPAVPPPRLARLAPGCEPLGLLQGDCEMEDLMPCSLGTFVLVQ

[17] = target: Serine/threonine-protein kinase SIK1 (Homo sapiens) (UniProt P57059); details: at 1 µM
[18] = target: Serine/threonine-protein kinase SIK2 (Homo sapiens) (UniProt Q9H0K1); details: at 0.1 µM
Chain of Serine/threonine-protein kinase SIK2 (Homo sapiens) (Q9H0K1 whole entry, looked up): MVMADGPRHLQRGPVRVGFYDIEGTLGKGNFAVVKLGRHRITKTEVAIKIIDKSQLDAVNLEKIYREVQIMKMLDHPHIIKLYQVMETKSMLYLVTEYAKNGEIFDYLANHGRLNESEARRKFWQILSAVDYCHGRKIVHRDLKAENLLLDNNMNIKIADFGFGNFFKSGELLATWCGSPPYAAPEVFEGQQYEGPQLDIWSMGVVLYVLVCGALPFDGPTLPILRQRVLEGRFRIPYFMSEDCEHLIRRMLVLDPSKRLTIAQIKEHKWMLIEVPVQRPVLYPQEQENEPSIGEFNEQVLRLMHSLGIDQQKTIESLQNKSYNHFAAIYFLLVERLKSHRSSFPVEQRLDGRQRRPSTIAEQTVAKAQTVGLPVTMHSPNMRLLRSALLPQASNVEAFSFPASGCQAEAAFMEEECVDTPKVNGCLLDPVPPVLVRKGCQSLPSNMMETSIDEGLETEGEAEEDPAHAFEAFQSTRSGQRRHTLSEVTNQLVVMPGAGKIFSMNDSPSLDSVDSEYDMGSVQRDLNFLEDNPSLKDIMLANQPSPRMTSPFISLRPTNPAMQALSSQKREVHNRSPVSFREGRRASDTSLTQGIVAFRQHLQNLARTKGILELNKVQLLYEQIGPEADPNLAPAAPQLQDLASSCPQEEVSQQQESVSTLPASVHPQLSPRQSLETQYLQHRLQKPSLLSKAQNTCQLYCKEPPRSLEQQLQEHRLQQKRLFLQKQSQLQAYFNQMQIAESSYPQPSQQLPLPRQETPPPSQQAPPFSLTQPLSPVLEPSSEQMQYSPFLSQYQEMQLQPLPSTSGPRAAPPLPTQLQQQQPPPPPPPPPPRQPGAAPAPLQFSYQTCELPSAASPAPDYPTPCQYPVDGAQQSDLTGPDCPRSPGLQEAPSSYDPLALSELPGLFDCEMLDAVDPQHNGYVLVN

[19] = target: Serine/threonine-protein kinase SIK2 (Homo sapiens) (UniProt Q9H0K1); details: at 1 µM
[20] = target: T3, Serine/threonine-protein kinase TBK1 (Homo sapiens) (UniProt Q9UHD2); details: at 0.1 µM;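 also: values are the mean TBK1 inhibition, taken from the GSK PKIS screening data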
T3 sequence (whole entry): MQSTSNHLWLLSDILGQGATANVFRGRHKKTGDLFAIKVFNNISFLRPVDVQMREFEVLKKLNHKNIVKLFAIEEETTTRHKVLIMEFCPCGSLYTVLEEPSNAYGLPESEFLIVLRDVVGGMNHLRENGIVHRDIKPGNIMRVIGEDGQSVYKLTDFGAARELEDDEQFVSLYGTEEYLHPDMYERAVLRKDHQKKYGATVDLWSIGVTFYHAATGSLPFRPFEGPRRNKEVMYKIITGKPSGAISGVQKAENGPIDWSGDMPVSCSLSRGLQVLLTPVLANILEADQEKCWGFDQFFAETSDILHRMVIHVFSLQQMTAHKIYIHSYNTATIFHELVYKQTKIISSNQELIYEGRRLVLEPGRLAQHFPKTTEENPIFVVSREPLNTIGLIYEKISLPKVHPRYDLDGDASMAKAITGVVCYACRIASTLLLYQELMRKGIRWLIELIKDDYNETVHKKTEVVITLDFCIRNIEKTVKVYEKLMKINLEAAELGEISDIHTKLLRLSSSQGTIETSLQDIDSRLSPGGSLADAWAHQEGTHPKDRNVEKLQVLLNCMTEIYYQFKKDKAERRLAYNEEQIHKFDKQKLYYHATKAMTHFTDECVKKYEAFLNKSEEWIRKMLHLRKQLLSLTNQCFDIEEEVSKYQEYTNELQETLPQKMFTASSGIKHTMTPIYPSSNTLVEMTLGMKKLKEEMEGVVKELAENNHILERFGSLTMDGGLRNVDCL

Chain of PAS domain-containing serine/threonine-protein kinase (Homo sapiens) (Q96RG2 whole entry, the tested form may be a part, canonical isoform): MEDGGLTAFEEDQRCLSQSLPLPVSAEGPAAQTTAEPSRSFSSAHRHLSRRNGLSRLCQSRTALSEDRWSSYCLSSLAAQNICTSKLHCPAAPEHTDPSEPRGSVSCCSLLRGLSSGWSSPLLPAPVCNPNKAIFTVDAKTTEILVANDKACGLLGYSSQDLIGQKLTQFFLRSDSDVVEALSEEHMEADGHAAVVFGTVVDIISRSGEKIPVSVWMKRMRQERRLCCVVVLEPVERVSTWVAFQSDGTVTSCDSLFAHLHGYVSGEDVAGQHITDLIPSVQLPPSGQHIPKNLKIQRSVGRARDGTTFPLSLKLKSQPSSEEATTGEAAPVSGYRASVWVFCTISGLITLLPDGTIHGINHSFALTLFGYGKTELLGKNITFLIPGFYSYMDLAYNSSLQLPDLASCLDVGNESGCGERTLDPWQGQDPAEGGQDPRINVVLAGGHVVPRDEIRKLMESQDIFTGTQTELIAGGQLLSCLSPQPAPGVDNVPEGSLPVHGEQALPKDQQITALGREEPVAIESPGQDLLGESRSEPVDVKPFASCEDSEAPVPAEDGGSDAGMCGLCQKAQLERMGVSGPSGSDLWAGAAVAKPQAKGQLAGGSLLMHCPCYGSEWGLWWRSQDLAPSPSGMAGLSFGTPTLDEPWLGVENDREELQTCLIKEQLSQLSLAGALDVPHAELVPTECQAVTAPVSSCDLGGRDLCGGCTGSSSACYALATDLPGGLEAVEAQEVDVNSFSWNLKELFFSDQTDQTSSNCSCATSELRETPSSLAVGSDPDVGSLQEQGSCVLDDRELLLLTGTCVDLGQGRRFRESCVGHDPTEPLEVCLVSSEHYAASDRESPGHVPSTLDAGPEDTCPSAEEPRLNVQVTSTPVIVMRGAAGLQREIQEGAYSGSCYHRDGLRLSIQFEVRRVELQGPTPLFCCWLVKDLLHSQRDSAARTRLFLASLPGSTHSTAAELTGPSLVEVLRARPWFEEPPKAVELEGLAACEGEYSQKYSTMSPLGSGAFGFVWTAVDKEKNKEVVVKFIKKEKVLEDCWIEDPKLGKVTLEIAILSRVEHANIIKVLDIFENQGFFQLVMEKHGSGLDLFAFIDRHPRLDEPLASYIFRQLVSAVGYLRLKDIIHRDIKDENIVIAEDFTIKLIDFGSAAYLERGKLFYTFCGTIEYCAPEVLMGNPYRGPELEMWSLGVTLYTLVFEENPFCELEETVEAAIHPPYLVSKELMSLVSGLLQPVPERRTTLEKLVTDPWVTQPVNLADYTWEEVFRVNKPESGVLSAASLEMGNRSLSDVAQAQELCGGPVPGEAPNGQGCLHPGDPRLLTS

Compound: O=C1NC(=O)C(c2ccccc2Cl)=C1Nc1cccc(O)c1
- inhibition [1]: 8.31%
- inhibition [2]: 0.42%
- inhibition [3]: -0.94%
- inhibition [4]: 1.1%
- inhibition [5]: 1.82%
- inhibition [6]: 3.35%
- inhibition [7]: 0.71%
- inhibition [8]: 1.24%
- inhibition [9]: 1.62%
- inhibition [10]: -0.21%
- inhibition [11]: 0.28%
- inhibition [12]: -0.32%
- inhibition [13]: -0.95%
- inhibition [14]: 0.71%
- inhibition [15]: 0.06%
- inhibition [16]: 1.46%
- inhibition [17]: 5.5%
- inhibition [18]: 8.17%
- inhibition [19]: 10.7%
- inhibition [20]: 2.04%

Compound: CCn1c(-c2nonc2N)nc2cncc(C(=O)N3CC[C@H](N)C3)c21
- inhibition [1]: 7.14%
- inhibition [2]: 0.29%
- inhibition [3]: 22.9%
- inhibition [4]: 6.12%
- inhibition [5]: 6.32%
- inhibition [6]: 6.67%
- inhibition [7]: 5.58%
- inhibition [8]: 74.1%
- inhibition [9]: 94.2%
- inhibition [10]: 9.73%
- inhibition [11]: 48.2%
- inhibition [12]: 51.5%
- inhibition [13]: 78.9%
- inhibition [14]: 1.81%
- inhibition [15]: 2.26%
- inhibition [16]: 5.73%
- inhibition [17]: 9.11%
- inhibition [18]: 4.34%
- inhibition [19]: 10.1%
- inhibition [20]: 3.11%

Compound: CCCN1CCC=C(c2ccc(Nc3nc(Nc4ccccc4C(N)=O)c4cc[nH]c4n3)c(C)c2)C1
- inhibition [1]: 14.6%
- inhibition [2]: -1.89%
- inhibition [3]: -1.19%
- inhibition [4]: -1.86%
- inhibition [5]: 48.2%
- inhibition [6]: 7.18%
- inhibition [7]: 16.4%
- inhibition [8]: 2.16%
- inhibition [9]: 7.46%
- inhibition [10]: 0.34%
- inhibition [11]: 4.08%
- inhibition [12]: 2.03%
- inhibition [13]: 12.5%
- inhibition [14]: 1.79%
- inhibition [15]: 5.7%
- inhibition [16]: 5.62%
- inhibition [17]: 9.29%
- inhibition [18]: 2.87%
- inhibition [19]: 8.52%
- inhibition [20]: 3.95%

Compound: CN1CCC(C(=O)Nc2n[nH]c3nnc(-c4ccccc4)cc23)CC1
- inhibition [1]: 0.72%
- inhibition [2]: 0.17%
- inhibition [3]: 0.71%
- inhibition [4]: 5.33%
- inhibition [5]: 11.3%
- inhibition [6]: 6.18%
- inhibition [7]: 9.48%
- inhibition [8]: 1.63%
- inhibition [9]: 3.41%
- inhibition [10]: 0.6%
- inhibition [11]: 1.49%
- inhibition [12]: -0.11%
- inhibition [13]: 3.84%
- inhibition [14]: 1.41%
- inhibition [15]: 3.73%
- inhibition [16]: 7.3%
- inhibition [17]: 7.57%
- inhibition [18]: 6.82%
- inhibition [19]: 8.16%
- inhibition [20]: 2.09%

Compound: CCn1c(-c2nonc2N)nc2c(N3CCCC3)nccc21
- inhibition [1]: 3.46%
- inhibition [2]: -0.88%
- inhibition [3]: -1.38%
- inhibition [4]: 3.74%
- inhibition [5]: -1.02%
- inhibition [6]: -3.65%
- inhibition [7]: -3.95%
- inhibition [8]: 0.8%
- inhibition [9]: 1.03%
- inhibition [10]: -0.33%
- inhibition [11]: 0.29%
- inhibition [12]: -0.84%
- inhibition [13]: 1%
- inhibition [14]: -0.99%
- inhibition [15]: -0.15%
- inhibition [16]: -7.25%
- inhibition [17]: -2.47%
- inhibition [18]: -7.08%
- inhibition [19]: -6.02%
- inhibition [20]: -0.24%

Compound: CC(C)=Cc1cccc2c1/C(=N/Nc1ccc(S(N)(=O)=O)cc1)C(=O)N2
- inhibition [1]: 14.2%
- inhibition [2]: 0.93%
- inhibition [3]: 1.77%
- inhibition [4]: 0.64%
- inhibition [5]: 26.6%
- inhibition [6]: 1.74%
- inhibition [7]: 8.45%
- inhibition [8]: 1.05%
- inhibition [9]: 1.77%
- inhibition [10]: 0.72%
- inhibition [11]: 0.68%
- inhibition [12]: 1.74%
- inhibition [13]: 3.98%
- inhibition [14]: 0.48%
- inhibition [15]: 2.48%
- inhibition [16]: 3.24%
- inhibition [17]: 11.2%
- inhibition [18]: 4.69%
- inhibition [19]: 15.5%
- inhibition [20]: 3.78%

Compound: Cc1cccc(-c2n[nH]cc2-c2ccc3ncccc3n2)n1
- inhibition [1]: -0.03%
- inhibition [2]: -0.24%
- inhibition [3]: 1.18%
- inhibition [4]: 1.19%
- inhibition [5]: 2.02%
- inhibition [6]: -0.65%
- inhibition [7]: -0.32%
- inhibition [8]: -0.24%
- inhibition [9]: 0.02%
- inhibition [10]: 0.22%
- inhibition [11]: -0.16%
- inhibition [12]: -1.47%
- inhibition [13]: -1.14%
- inhibition [14]: 0.08%
- inhibition [15]: 0.05%
- inhibition [16]: -0.73%
- inhibition [17]: 3.97%
- inhibition [18]: 3.18%
- inhibition [19]: 13.8%
- inhibition [20]: -2.48%
